Source: the supplement of paper PMC11732987, “Enantioselective OTUD7B fragment discovery through chemoproteomics screening and high-throughput optimisation” (Communications Chemistry, 2025)

Key:
Assay in all cases: log2 ratio of Biotin-Ahx-Ub-VS probe labelling (fragment/DMSO); higher = less target engagement (more negative = stronger competition), active = hit call of the paper (q ≤ 0.05, log2 ratio ≤ -1)
Conditions in all cases: compound concentration: 200 uM; treatment time: 3 h
[1] = target: USP9X (UniProt Q93008)
How it was run: (§1)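 HEK293T lysate (495 µg per sample, in Tris/CHAPS/IGEPAL buffer with protease inhibitors) was exposed in triplicate for 3 h to fragment at 200 µM or to vehicle, then to Biotin-Ahx-Ub-VS at 0.5 µM final for 1 h. Labelled DUBs were enriched on NeutrAvidin, digested with LysC and trypsin, and analysed by diaPASEF LC-MS/MS. Spectronaut label-free quantities were normalised to the global median, and values are average log2 ratios of fragment over vehicle from an unpaired t-test. Only proteins with ≥2 unique peptides were used.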

[2] = target: UniProt O00487
UniProt O00487, sequence (O00487 whole entry): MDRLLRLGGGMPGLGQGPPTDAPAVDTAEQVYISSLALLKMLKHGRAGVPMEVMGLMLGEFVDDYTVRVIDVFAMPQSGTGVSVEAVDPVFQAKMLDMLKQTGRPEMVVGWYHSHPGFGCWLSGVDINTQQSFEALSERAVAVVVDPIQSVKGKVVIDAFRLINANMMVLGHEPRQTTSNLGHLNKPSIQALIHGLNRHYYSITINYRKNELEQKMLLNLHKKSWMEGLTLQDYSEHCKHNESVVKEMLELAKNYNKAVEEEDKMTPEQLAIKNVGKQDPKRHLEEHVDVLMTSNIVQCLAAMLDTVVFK
How it was run: as §1

[3] = target: UniProt O00507
UniProt O00507, sequence (O00507 whole entry): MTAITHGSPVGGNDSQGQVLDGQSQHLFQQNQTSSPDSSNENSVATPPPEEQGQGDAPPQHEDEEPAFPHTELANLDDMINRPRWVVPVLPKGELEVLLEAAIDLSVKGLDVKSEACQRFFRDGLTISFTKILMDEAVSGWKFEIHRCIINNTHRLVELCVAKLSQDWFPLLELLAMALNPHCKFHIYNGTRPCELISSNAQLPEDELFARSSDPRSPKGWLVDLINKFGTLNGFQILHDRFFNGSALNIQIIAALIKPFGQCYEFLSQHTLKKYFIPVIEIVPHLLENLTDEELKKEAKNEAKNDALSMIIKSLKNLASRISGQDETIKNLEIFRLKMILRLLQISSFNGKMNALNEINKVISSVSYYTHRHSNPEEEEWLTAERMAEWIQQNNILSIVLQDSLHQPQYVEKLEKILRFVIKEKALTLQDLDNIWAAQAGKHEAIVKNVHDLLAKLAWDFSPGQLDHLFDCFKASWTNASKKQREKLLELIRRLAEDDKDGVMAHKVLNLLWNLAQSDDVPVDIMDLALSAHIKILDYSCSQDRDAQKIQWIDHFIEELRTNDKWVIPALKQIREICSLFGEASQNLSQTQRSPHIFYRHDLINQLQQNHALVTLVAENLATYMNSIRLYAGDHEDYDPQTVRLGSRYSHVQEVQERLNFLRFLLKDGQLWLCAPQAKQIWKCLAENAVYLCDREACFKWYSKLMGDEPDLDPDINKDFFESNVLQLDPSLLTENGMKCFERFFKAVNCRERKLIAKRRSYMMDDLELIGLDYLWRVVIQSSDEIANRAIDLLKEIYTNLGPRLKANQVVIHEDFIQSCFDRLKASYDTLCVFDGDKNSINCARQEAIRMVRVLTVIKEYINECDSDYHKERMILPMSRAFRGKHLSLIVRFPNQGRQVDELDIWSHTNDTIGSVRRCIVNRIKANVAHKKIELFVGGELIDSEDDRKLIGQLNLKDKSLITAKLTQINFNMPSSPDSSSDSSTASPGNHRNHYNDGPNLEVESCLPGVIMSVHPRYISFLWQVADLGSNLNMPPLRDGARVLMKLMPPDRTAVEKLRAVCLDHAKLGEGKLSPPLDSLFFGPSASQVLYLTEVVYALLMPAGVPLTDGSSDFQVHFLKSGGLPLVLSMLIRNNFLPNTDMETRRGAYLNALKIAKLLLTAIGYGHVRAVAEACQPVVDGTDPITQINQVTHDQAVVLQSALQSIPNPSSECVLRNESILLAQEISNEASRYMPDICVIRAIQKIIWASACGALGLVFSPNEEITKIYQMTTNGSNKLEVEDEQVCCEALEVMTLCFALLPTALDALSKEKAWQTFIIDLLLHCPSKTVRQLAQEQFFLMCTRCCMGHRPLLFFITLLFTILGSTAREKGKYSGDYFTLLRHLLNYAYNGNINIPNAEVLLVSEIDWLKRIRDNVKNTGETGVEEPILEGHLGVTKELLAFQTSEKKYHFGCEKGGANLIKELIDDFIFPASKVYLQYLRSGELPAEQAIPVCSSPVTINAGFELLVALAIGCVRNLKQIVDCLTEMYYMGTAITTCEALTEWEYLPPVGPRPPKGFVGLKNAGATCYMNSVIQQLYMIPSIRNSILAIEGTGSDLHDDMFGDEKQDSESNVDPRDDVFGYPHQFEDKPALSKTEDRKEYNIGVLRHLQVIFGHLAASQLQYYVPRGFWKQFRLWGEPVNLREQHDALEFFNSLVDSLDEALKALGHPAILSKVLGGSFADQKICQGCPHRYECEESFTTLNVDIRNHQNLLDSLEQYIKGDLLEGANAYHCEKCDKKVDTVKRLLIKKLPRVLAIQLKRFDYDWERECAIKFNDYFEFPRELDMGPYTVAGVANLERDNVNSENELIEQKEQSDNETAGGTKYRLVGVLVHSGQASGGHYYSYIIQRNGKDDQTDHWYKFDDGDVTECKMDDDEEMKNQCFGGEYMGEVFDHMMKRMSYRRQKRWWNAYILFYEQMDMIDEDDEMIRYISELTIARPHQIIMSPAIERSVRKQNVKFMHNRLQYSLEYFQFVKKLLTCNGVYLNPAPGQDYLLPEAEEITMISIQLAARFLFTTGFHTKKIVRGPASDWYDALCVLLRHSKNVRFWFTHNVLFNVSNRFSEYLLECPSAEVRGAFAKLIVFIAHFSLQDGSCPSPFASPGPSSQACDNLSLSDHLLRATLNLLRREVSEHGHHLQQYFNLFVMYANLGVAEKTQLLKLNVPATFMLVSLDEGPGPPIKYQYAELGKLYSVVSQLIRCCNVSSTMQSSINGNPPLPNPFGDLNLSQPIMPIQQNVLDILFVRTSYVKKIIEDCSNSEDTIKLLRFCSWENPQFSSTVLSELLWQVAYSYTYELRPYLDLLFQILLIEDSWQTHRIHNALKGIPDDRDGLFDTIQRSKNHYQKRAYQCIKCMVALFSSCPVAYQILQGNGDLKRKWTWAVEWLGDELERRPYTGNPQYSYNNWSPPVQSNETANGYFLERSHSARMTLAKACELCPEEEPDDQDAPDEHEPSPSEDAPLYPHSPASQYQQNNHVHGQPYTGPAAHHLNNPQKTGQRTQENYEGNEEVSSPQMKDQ
How it was run: as §1

[4] = target: UniProt P51784
UniProt P51784, sequence (P51784 whole entry): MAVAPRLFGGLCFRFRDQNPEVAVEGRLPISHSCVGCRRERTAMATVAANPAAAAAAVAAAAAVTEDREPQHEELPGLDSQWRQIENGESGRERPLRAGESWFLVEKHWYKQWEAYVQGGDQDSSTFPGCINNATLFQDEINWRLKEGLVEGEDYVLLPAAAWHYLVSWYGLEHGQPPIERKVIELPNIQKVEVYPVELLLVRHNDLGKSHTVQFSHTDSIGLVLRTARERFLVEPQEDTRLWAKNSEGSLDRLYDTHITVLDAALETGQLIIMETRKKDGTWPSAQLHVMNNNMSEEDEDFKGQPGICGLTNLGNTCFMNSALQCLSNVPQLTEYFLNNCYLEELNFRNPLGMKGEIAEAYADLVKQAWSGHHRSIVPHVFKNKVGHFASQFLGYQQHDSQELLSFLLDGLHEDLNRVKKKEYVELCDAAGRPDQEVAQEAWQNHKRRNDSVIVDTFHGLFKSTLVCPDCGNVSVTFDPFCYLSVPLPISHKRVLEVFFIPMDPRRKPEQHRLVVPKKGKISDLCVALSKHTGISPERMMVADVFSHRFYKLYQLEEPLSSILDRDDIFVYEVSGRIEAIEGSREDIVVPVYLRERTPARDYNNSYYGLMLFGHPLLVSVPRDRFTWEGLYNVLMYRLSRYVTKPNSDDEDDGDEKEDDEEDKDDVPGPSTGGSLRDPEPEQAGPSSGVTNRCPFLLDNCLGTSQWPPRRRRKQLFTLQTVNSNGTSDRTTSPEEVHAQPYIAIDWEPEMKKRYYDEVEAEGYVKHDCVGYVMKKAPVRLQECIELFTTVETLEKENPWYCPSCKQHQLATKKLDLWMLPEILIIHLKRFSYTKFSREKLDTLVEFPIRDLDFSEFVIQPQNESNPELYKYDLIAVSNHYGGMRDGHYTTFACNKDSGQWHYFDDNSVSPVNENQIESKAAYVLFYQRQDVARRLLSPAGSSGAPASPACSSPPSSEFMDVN
How it was run: as §1

[5] = target: T1, UniProt Q5T2D3
T1 sequence (whole entry): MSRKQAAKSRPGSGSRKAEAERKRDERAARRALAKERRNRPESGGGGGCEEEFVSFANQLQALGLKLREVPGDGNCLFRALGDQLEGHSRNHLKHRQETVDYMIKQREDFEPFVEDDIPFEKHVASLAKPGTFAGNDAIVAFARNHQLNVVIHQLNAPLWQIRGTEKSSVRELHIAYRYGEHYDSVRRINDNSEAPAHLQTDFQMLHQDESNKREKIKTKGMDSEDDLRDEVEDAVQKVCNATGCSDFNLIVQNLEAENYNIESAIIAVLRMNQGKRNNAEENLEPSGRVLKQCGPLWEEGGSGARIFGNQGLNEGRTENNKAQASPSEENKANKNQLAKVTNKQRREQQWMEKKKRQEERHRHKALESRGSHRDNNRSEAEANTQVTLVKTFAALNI
How it was run: as §1

[6] = target: T2, UniProt Q8TE49
T2 sequence (whole entry): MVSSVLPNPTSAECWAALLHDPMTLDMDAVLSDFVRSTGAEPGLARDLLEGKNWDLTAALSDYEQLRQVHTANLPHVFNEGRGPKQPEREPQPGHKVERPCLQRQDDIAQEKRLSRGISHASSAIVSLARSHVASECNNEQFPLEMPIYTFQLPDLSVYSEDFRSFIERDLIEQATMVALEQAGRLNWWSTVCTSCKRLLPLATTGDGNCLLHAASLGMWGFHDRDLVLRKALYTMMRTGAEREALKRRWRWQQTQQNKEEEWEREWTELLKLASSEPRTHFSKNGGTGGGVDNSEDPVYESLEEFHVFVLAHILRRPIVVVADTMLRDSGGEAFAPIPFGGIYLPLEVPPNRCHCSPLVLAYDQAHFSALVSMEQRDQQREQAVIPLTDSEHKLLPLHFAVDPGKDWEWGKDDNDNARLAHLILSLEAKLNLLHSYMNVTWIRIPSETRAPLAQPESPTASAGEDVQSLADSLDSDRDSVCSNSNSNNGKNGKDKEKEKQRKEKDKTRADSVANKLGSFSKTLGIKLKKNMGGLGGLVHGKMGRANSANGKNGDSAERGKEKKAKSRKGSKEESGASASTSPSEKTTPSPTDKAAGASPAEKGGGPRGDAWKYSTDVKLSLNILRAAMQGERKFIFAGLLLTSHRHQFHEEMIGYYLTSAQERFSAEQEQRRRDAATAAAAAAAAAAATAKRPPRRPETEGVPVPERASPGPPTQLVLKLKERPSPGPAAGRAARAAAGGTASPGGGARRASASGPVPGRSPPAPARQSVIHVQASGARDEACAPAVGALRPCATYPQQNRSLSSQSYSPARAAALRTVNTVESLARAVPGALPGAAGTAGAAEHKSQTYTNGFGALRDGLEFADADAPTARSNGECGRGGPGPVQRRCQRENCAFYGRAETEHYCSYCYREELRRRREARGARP
How it was run: as §1

[7] = target: T3, UniProt Q9P2H5
T3 sequence (whole entry): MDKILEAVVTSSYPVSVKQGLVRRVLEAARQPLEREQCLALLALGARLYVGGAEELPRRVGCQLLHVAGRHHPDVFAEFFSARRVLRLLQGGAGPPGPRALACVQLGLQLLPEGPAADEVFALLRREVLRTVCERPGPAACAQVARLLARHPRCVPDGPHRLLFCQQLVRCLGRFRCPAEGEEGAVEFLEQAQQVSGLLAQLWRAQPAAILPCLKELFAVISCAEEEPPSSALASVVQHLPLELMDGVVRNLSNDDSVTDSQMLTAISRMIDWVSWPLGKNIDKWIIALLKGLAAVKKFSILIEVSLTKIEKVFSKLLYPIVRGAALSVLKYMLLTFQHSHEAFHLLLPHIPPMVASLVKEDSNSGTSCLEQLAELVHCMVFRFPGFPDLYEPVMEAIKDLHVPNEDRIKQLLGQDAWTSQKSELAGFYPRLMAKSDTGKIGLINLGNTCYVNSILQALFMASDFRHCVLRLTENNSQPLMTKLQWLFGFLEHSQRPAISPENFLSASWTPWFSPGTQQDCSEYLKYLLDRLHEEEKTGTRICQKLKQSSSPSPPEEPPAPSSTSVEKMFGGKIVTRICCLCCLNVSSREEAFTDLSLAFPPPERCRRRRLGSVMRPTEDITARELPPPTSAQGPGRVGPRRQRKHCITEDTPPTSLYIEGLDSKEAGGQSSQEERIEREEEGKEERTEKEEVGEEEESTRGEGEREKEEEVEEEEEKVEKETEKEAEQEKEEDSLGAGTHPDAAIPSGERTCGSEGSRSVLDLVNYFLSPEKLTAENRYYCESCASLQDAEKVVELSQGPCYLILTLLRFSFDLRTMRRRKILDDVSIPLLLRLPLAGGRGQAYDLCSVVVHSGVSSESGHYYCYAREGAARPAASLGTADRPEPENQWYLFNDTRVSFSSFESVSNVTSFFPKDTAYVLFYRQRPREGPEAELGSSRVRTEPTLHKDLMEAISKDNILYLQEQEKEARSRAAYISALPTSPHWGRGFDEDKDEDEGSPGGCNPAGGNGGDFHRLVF
How it was run: as §1

[8] = target: T4, UniProt Q9UGI0
T4 sequence (whole entry): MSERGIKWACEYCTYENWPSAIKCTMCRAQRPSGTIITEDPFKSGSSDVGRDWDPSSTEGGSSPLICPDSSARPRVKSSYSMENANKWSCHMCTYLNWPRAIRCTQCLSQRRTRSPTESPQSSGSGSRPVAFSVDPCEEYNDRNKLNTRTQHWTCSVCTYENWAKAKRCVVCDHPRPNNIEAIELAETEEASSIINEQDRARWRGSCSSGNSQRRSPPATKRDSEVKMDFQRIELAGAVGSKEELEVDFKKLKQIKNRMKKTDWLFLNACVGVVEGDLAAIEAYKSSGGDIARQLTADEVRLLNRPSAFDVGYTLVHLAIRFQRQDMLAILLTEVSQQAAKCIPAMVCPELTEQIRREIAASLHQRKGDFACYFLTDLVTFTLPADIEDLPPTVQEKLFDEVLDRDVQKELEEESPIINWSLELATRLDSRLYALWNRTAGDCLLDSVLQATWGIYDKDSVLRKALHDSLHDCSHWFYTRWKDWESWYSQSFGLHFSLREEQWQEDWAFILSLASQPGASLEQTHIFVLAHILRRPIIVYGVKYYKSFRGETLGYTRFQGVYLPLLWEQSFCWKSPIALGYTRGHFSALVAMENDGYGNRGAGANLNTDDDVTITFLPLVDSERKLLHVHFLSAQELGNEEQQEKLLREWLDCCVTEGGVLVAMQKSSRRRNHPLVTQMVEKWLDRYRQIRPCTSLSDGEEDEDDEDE
How it was run: as §1

[9] = target: T5, YOD1 (UniProt Q5VVQ6)
T5 sequence (whole entry): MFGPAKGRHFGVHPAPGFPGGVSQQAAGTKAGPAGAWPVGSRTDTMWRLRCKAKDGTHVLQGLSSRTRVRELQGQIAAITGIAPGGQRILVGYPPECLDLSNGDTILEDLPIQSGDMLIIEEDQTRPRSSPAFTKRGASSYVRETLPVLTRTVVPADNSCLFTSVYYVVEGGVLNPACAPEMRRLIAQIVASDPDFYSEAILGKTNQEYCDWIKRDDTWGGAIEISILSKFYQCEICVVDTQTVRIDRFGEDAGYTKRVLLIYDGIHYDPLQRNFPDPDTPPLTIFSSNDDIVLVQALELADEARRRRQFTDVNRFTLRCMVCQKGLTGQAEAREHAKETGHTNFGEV
How it was run: as §1

Measured: log2 ratio of Biotin-Ahx-Ub-VS probe labelling

O=C(CCl)Nc1ccc(F)cc1F
inactive: [1] -0.218 | [2] -0.099 | [3] -0.387 | [4] 0.0319 | [5] -0.334 | [6] -0.55 | [7] -0.199 | [8] -0.962 | [9] -0.107
